Only some compounds are listed: those with a hit (about 0.82% of all), similar ones and a draw of the others.
Cardiac RTF inh: cardiac RTF calcium desensitization; inhibition, % at 7.15 µM; AID 493244; IANBD-labeled cardiac RTF, Ca2+ fluorescence; 340,000 compounds, 0.12% hits;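 active means inhibition above the mean inhibition of all tested compounds plus 3 SD, cut at about 17% in these data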;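 further: assay run at fixed EC70 calcium of 1.6 mM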
eLon inh: E. coli protease La inhibition; 360,000 compounds, 0.42% hits; AID 602123; inhibition, % at 7.94 µM; P0A9M0; purified E. coli Lon protease, fluorescence polarization; in the data active means inhibition above about 13%, passing the limit was not always enough;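 further: 0% = enzyme with probe and DMSO and 100% = no enzyme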
RTF Ca sens act: cardiac RTF calcium sensitization | P19429+P45379 | 340,000 compounds, 0.24% hits | IANBD-labeled TnC RTF fluorescence at EC20 calcium; 0% EC20 calcium, 100% full calcium | activation, % at 7.2 µM;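 active means activation above the mean over all tested compounds plus 3 SD, cut at about 30% in these data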;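 further: rise in fluorescence read as greater calcium sensitivity of cardiac thin filaments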
Keap1 Nrf2 FP: inhibitors of human Keap1-Nrf2 protein-protein interaction | Q14145 | AID 504523 | Keap1 Kelch-Nrf2 peptide fluorescence polarization, 1536-well | 340,000 compounds, 0.15% hits | inhibition, % at 9.4 µM; in the data active means inhibition above about 12%;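 further: human Keap1 Kelch domain with fluorescein labeled Nrf2 9mer peptide probe; 0% = neutral control wells and 100% = peptide positive control; higher means more block of Keap1 binding to Nrf2 peptide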
Target sequence (Q14145 whole entry, looked up, the tested form may be a part): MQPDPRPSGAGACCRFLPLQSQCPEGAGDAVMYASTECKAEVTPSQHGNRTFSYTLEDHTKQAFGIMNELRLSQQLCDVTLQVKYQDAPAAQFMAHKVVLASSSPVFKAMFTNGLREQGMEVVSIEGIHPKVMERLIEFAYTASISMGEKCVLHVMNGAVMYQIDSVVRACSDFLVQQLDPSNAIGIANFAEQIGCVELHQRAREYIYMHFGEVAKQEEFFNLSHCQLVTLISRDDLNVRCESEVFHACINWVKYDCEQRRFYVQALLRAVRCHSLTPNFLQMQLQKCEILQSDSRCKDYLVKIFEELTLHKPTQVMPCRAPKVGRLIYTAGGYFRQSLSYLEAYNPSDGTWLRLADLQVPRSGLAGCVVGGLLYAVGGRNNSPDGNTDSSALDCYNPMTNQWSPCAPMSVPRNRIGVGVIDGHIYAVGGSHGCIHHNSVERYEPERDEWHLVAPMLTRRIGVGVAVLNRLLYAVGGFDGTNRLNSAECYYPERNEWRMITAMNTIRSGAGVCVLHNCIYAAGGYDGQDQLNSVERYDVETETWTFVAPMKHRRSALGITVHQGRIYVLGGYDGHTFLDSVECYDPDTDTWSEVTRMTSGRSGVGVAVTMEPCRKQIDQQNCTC
LANA DNA inh: KSHV C-LANA DNA binding inhibition; MBP-C-LANA/FAM-LBS DNA binding, fluorescence polarization; inhibition, % at 9 µM; 340,000 compounds, 0.078% hits; AID 504423;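 active means highest replicate inhibition at or above 60% at 9 µM, even if other replicates fall short; inactive means all replicates below 60% inhibition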;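 further: 0% = neutral control wells and 100% = 4 µM acridine orange control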
RTF Ca inh conf: cardiac RTF calcium sensitivity inhibition, confirmation; shares compounds with Cardiac RTF inh; reconstituted cardiac thin filaments, calcium sensitivity fluorescence; inhibition, % at 7.15 µM; 360 compounds, 8% hits; AID 504635; in the data active means inhibition above about 18%
* = called active by the depositor; nt = not tested or not shown.

SMILES	Cardiac RTF inh	eLon inh	RTF Ca sens act	Keap1 Nrf2 FP	LANA DNA inh	RTF Ca inh conf
Nc1c(C(=O)c2ccccc2)sc2nsc(SCCN3CCCC3)c12	-29	-140	10	-15	-5	nt
C=CCN1C(=O)/C(=C2/Sc3ccccc3N2CC)SC1=S	-9	0	10	-4	3	nt
COc1cccc(CNC(=O)[C@@H]2CCCN2C(=O)[C@@H]2CCCN2C(=O)c2cccc3ccccc23)c1	nt	-12	nt	nt	nt	nt
CCOC(=O)[C@H](CCc1ccccc1)N[C@@H](C)C(=O)N1C(C(=O)O)C[C@@H]2CCC[C@@H]21 (stereo not given in full)	23*	-6	2	-1	1	-3
Cc1nnc(C)n1N	18*	8	-1	-6	0	-4
CCOC(=O)C1CCN(S(=O)(=O)c2cn(C)c(C)n2)CC1	-3	-3	-2	-4	1	nt
COCCn1nnnc1C(c1cc2ccc(C)cc2[nH]c1=O)N(Cc1ccco1)Cc1cccs1 (stereo not given)	17*	-4	6	-8	1	-5
CN1CCN(C(=O)OCCOCCOC(=O)N2CCN(C)CC2)CC1	3	-3	-2	3	-1	nt
O=C(Nc1ccc2nc(-c3ccco3)c(-c3ccco3)nc2c1)NC1CC1	24*	14	-24	0	1	19*
Cc1cc(C(=O)OC2CCOC2=O)c2ccccc2n1 (stereo not given)	19*	-3	6	-4	0	-4
COc1cccc(-n2c(C)c3c(OC)cccc(=O)c3c2C)c1	25*	8	1	0	-1	-5
CCc1cccc(CC)c1NC(=O)COC(=O)CCc1cc(OC)c(OC)c(OC)c1	19*	8	2	-5	0	2
CCC(C)C(NC(=O)C1CCC(C)CC1)C(=O)NC(CCSC)C(=O)OC (stereo not given)	18*	-4	1	2	2	-6
CC1(C)OC(C)(C)/C(=C/Nc2ccc(O)cc2)C1=O	190*	3	-8	-5	0	-2
Cc1ccc(S(=O)(=O)N(CC(=O)Nc2ccccc2)C(=O)N2CCN(C)CC2)cc1	-1	1	1	-1	-2	nt
CC(=O)C1=C(C)NC(SCC(=O)c2ccc(F)cc2)=C(C#N)C1CC(C)C (stereo not given)	19*	8	4	-1	1	-1
Cc1ccc(S(=O)(=O)N2CCN(C(=O)c3c(-c4ccccc4)noc3C)CC2)c(C)c1	-9	5	-1	2	-1	nt
Nc1[nH]c(C(=O)c2ccccc2)c(-c2ccccc2Br)c1C(=O)NCCc1ccc(Cl)cc1Cl	nt	2	nt	nt	nt	nt
CCOC(=O)c1ccc(NC(=O)CCCN2C(=O)NC3(CCCC3)C2=O)cc1	2	0	-5	3	2	nt
CN=c1scc(-c2cccs2)n1/N=C/c1ccccc1O	17*	-5	-5	1	2	-7
COc1cc(/C=C2\SC(=Nc3ccccc3)N(CCc3c[nH]c4ccccc34)C2=O)ccc1OC(C)C(=O)O (stereo not given)	35*	5	-20	-3	2	4
O=c1c(CO)cc(CO)cc(CO)c1O	-17	8	1	-7	3	nt
O=C(NCCCN1CCN(Cc2ccccc2)CC1)C1CCN(S(=O)(=O)N2CCC3(CC2)OCCO3)CC1	18*	-7	-6	-3	-2	3
CC1=CC(C)(C)C(C(=O)O)C(C(=O)O)C1 (stereo not given)	18*	0	10	-3	1	-6
CCCC(C)NC1=NCCCCC1 (stereo not given)	18*	-1	0	-8	1	-6
O=C(CCNC(=O)c1ccccc1)Nc1ccc(Cl)c(S(=O)(=O)N2CCCCC2)c1	8	-6	3	-4	1	nt
Cc1ccc(-c2cc(C(=O)N/N=C/c3ccco3)[nH]n2)cc1	17*	-3	4	-5	-2	-6
O=C(CN1C(=O)NC(c2ccccc2)(c2ccccc2)C1=O)NC1CCCCC1	-5	-1	1	-2	-1	nt
NC(=S)Nc1nc2ccccc2s1	19*	3	-6	2	1	-5
CCCCNC(=O)CSc1nc2ccc(N3CCOCC3)cc2c(=O)n1Cc1ccc(OC)cc1	19*	12	1	-6	-2	-1
